Source: PubChem
PrPC surface inh = reduces human prion protein on the cell surface | P04156 | cell surface PrPC, TR-FRET read-out | inhibition, % at 13.8 µM | 370,000 compounds, 0.43% hits | AID 720596; in the data active = inhibition above about 24%; note: 0% = median of the test wells and 100% = reference compound wells
PriA SSB inh = blocks PriA binding to SSB C-terminal tail; AID 1272365; inhibition, % at 33 µM; 430,000 compounds, 0.6% hits; AlphaScreen SSBct-PriA binding, biotinylated peptide; in the data active = inhibition mostly above about 37%, no sharp cut-off; inactive = mostly below about 20%;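 note: plate controls were negative control peptide for no effect and reference peptide for full effect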
SARS 3CLpro inh = SARS-CoV 3CLpro protease inhibition. 290,000 compounds, 0.14% hits. inhibition, % at 6 µM. P0C6X7. recombinant SARS-CoV 3CLpro, quenched FRET peptide cleavage; in the data active = inhibition above about 12%
PrP 5UTR inh = inhibition of PrP 5' UTR reporter expression; cell-based PrP 5' UTR mRNA reporter, plate reader; inhibition, % (no concentration beside the values); 340,000 compounds, 0.35% hits; in the data active = inhibition above about 52%; note: 0 = median of the neutral control wells
BJeLR viability = BJeLR cell viability loss; inhibition, % (test concentration not listed); 300,000 compounds, 0.17% hits; AID 1554; BJeLR (HRASV12) viability, CellTiter-Glo ATP luminescence, 48 h; in the data active = inhibition above about 50%
* = called active by the depositor; i = inactive; x = not tested or not shown; + = active, no number; ! = not active in a repeat. In the library only some 1.2% were active in any assay of this set; here they are far more common.

SMILES	PrPC surface inh	PriA SSB inh	SARS 3CLpro inh	PrP 5UTR inh	BJeLR viability
Cc1cc(C)c(Cn2cnc(-c3ccc([N+](=O)[O-])cc3)c2)c(C)c1	5	50*	3	-8	-3
O=C(Cn1nc(-c2ccco2)c2sc(N3CCCC3)nc2c1=O)Nc1cccc(Cl)c1Cl	x	3	x	x	x
Cc1csc(NC(=O)CSc2ncc(-c3ccccc3)[nH]2)n1	4	42*!	-1	-17	-3
O=C(NC[C@H](O)c1cccc2ccccc12)C(=O)Nc1ccc2c(c1)OCO2	x	0	x	x	x
CCOC(=O)C(=NO)C1=NC(C)(C)Cc2ccccc21	x	1	x	x	x
COc1ccc2nc(NC(=NS(=O)(=O)c3cccs3)c3ccccc3Cl)sc2c1	x	-8	x	x	x
Cc1ccc(NCc2ccc(O)c3ncccc23)cc1	6	33	6	-14	4
CN(CC#CCNC(=O)NC1CCCCC1)Cc1ccccc1	x	7	x	x	x
COc1cc2ccccc2cc1C(=O)N(CCN(C)C)c1nc2c(OC)ccc(OC)c2s1	-12	46*	-9	-14	-4
COc1ccccc1NC(=O)NCCn1ccnc1-c1cnccn1	x	39	x	x	x
Cc1cccc(COc2ccc(C(O)=C3C(=O)C(=O)N(CCN(C)C)C3c3ccncc3)cc2)c1 (stereo not given)	x	5	x	x	x
O=C(c1ccco1)c1ccc(CNC(=O)C2c3ccccc3Oc3ccccc32)s1	x	-25	x	x	x
Cc1ccc(NC(=O)C(=O)NCc2cccs2)c([N+](=O)[O-])c1	x	56*	x	x	x
CNc1ncc(C(=O)c2ccc(Cl)c(Cl)c2)s1	6	6	4	-56	-5
Oc1ccc(C=NN2CCN(Cc3ccccc3)CC2)cc1	x	-16	x	x	x
Cc1ccc(S(=O)(=O)Nc2nc3ccc(N)cc3s2)cc1	7	3	0	-8	-3
O=[N+]([O-])c1cc(S(=O)(=O)c2ccc(N3CCCCC3)c([N+](=O)[O-])c2)ccc1N1CCCCC1	-4	42*	1	1	8
CC1CCN(C(=O)c2[nH]cnc2C(=O)N[C@@H](C)C(=O)OCc2ccccc2)CC1	-7	44*	x	-19	14
Cc1cccc(NC(=O)NCc2ccc3c(c2)cc(C)n3C)c1	22	46*	4	2	8
NC(=NOC(=O)c1ccccc1Cl)c1ccccn1	x	-8	x	x	x
Cc1cccc(N(C)S(=O)(=O)c2ccc(-c3cnc(C4CC4)o3)cc2)c1	9	-5	6	59*	65*
O=[N+]([O-])c1ccc(Nc2c([N+](=O)[O-])ccc3c2=NC2(CCCCC2)N=3)cc1	x	90*	x	x	x
CN(C)CCCN(C(=O)c1ccc(C(=O)c2ccccc2)cc1)c1nc2cc3c(cc2s1)OCO3	-22	44*	3	16	5
CN(C(=O)COc1cc(=O)n(C)c2ccccc12)c1ccc(Cl)cc1	-4	2	3	-16	0
O=C1CSc2ccc(C(=O)Nc3cccc(S(=O)(=O)Nc4ccc(Br)cc4)c3)cc2N1	36*	25	9	1	26
SMILES	PrPC surface inh	PriA SSB inh	SARS 3CLpro inh	PrP 5UTR inh	BJeLR viability
CCCN1C/C(=C/c2ccc3c(c2)OCO3)C(=O)/C(=C/c2ccc3c(c2)OCO3)C1	-3	-1	0	-19	53*
COC(=O)c1ccc(NC(=O)CSc2ccc3nnc(-c4ccccn4)n3n2)cc1	x	-13	x	x	x
Cn1c(O)c(N=Nc2ccc(C(F)(F)F)cc2)c(=O)n(C)c1=O	x	-9	x	x	x
O=C(c1ccsc1)N1CCC(c2nnc(C3CC3)o2)CC1	x	4	x	x	x
Cc1cc(C)cc(OCCNS(=O)(=O)c2cc([N+](=O)[O-])ccc2Cl)c1	x	36*	x	x	x
COc1ccccc1Nc1nc(Nc2ccc(C)cc2C)c2cnn(C)c2n1	x	-13	x	x	x
Cc1cc(OCC(=O)N2CCN(c3ccc4nnc(C)n4n3)CC2)ccc1Cl	x	-12	x	x	x
O=C(N/N=C\c1c(O)ccc2ccccc12)c1cc2cc([N+](=O)[O-])ccc2s1	x	-6	x	x	x
COc1cccc(-c2cc(=O)[nH]c(SCc3nc(-c4cc(OC)c(OC)c(OC)c4)no3)n2)c1	x	-1	x	x	x
COc1ccc(Nc2ccccc2N)cc1	1	82*	-2	-32	2
Cc1ccc(/C=N/NC(=O)c2n[nH]c3c2CCCC3)cc1	8	i	3	x	60*
Cc1onc(-c2ccccc2)c1C(=O)NC(=S)NNC(=O)c1ccc(O)cc1O	8	31	5	-7	-36
COc1cccc2cc(C(=O)N3CC(S(=O)(=O)C4CCCCC4)C3)oc12	x	-5	x	x	x
COc1ccc(C=Nc2c(-c3ccc(OC)cc3)nc3n2CCS3)cc1	x	56*	x	x	x
Cc1nn(-c2ccccc2)c(C)c1C=NNc1nc2ccccc2[nH]1	x	56*	x	x	x
COc1ccc(NC(=O)c2cc(-c3cc(Cl)ccc3OC)n[nH]2)cc1OC	19	x	x	x	x
Cc1ccc(C)c(Nc2c([N+](=O)[O-])cc(C(=O)N3CC(=O)Nc4ccccc43)cc2[N+](=O)[O-])c1	-2	53*	4	1	5
Cc1ccc(CNc2nc3ccccc3n3cnnc23)cc1	6	98*	-5	12	0
Fc1ccc(N=C2NN=C(c3cc(F)ccc3F)CS2)cc1	2	50*	1	-61	x
CCn1ccnc1CNC(=O)c1cc(COc2ccc(OC)c3ccccc23)on1	x	68*	x	x	x
CCCN1CCCc2cc(CCNS(=O)(=O)c3cc(F)ccc3F)ccc21	x	68*	x	x	x
Cc1cc2ccccn2c1C(=O)c1cc([N+](=O)[O-])cc([N+](=O)[O-])c1	-3	49*	3	-8	-10
CC(=O)Nc1ccc(NC(=O)CN(C)CC(=O)Nc2ccccc2Br)cc1	6	-3	3	-17	3
COc1ccc(NC(=O)CSc2nc3ccccc3n2-c2ccccc2)c([N+](=O)[O-])c1	5	42*	3	-25	-8
Nc1ncc(-n2cncn2)c(-c2ccccc2)n1	-2	-16	1	-12	1
SMILES	PrPC surface inh	PriA SSB inh	SARS 3CLpro inh	PrP 5UTR inh	BJeLR viability
CN(C)C(=S)NN=C(c1ccccn1)c1ccccn1	x	162*	x	x	x
Cc1cc(C)nc(Nc2cccc(C(F)(F)F)c2)n1	6	-10	-2	-25	4
CCOC(=O)CSC1=C(C#N)C(c2ccc(C)o2)CC(=O)N1 (stereo not given)	14	-3	-1	55*	37
O=C(NCCn1ccc(-c2ccncc2)n1)c1ccc(OC(F)(F)F)cc1	x	-3	x	x	x
CCOC(=O)c1csc(NC(=O)c2ncc(-c3ccccc3)o2)n1	x	2	x	x	x
CCN(CC)CCN(C(=O)c1cc2ccccc2cc1OC)c1nc2ccc(OC)cc2s1	-2	45*	-3	-3	-4
CC(=O)OCC(=O)C1(O)CCC2C3CCC4CC(O)CCC4(C)C3C(=O)CC21C (stereo not given)	5	x	x	x	x
O=C(NN=Cc1ccco1)c1ccccn1	x	60*	x	x	x
Cc1cc(SCC(=O)OC/C(O)=C(\C#N)c2nc3ccccc3[nH]2)c(C)cc1Br	-2	-2	-2	-39	11
Cc1ccc2sc(NNC(=O)c3nc4ccccc4s3)nc2c1C	x	58*	x	x	x
O=C(c1cccs1)c1no[n+]([O-])c1C(=O)c1cccs1	x	4	2	-9	71*
CCC(C)(C)NC(=O)C(c1ccccc1Cl)N(C(=O)CCC(=O)Nc1cc(C)on1)C1CC1 (stereo not given)	4	49*	3	-12	1
O=C(C1CCOC1)N1CCCC(Cc2nc(-c3cnccn3)no2)C1 (stereo not given)	x	11	x	x	x
CC(=O)Nc1cccc(-c2nnc(-c3ccccc3)o2)c1	8	-7	0	-67	-1
CCCN1CCCc2cc(CCNC(=O)C(=O)Nc3cc(F)ccc3F)ccc21	x	35	x	x	x
COc1ccccc1C1CCN(C(=O)C2CCCCC2)CC1	0	41*	1	-24	2
COCCN=c1scc(-c2ccccc2)n1N=Cc1c[nH]c2ccccc12	x	51*	x	x	x
